# From publication PMC7862700, “An all-to-all approach to the identification of sequence-specific readers for epigenetic DNA modifications on cytosine”
# Legend:
# Experiment in all cases: DAPPL (digital affinity profiling via proximity ligation, sequencing); 10 mM Tris-HCl pH 7.5, 50 mM NaCl, 1 mM DTT, 4% glycerol, room temperature, 30 min; GST-TFs on glutathione beads, 16-mer random dsDNA library, 0.1% formaldehyde crosslink after washing; high values mean tight binding
# FLI1 = molecular target: T1, FLI1 (Homo sapiens, UniProt Q01543 1-452); conditions: protein: recombinant; tags: N-terminal GST; dsDNA, one strand shown
# T1 sequence: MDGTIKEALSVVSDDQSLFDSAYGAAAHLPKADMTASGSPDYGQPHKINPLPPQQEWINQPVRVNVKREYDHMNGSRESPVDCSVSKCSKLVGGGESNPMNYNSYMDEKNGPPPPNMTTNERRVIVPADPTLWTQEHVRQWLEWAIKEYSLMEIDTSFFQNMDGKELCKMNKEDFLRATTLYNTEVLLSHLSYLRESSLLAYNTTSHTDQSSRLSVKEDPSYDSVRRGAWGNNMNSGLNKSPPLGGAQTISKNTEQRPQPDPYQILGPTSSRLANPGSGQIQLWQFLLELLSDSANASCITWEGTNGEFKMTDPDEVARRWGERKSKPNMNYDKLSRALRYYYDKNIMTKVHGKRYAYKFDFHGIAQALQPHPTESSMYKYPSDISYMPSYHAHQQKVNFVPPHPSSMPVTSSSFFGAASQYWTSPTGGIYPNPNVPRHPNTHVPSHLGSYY
# Procedure, shortened: (§1)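 A tag-only sample was pooled with DNA-barcoded human transcription factors that had been expressed in yeast as GST fusions and captured on glutathione beads. The pools were incubated for 30 min at room temperature with 200 nmole of a random double-stranded 16-mer DNA library in Tris/NaCl/DTT/glycerol buffer, then washed, crosslinked with 0.1% formaldehyde, proximity-ligated (BsaI/T4 ligase, 1 h, 37 °C), PCR-amplified and sequenced on an Illumina NextSeq500. Binding signal is each hexamer's read frequency for a factor divided by its frequency for the tag-only sample.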
# ELK1 = molecular target: T2, ELK1 (Homo sapiens, UniProt P19419 1-428); conditions: protein: recombinant; tags: N-terminal GST; dsDNA, one strand shown
# T2 sequence: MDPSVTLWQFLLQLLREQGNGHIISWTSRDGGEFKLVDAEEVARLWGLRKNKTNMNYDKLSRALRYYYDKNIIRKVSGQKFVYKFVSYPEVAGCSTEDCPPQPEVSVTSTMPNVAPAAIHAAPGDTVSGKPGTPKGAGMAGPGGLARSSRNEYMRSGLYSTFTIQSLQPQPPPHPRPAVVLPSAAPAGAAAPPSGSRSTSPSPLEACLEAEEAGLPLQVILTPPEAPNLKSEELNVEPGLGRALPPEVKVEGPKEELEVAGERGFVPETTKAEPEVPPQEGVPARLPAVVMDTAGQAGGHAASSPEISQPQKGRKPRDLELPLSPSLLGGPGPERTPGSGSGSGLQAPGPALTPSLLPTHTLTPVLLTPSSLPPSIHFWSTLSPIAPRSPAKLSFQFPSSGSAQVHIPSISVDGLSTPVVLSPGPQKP
# Procedure, shortened: as §1
# GABPA = molecular target: T3, GABPA (Homo sapiens, UniProt Q06546 1-454); conditions: protein: recombinant; tags: N-terminal GST; dsDNA, one strand shown
# T3 sequence: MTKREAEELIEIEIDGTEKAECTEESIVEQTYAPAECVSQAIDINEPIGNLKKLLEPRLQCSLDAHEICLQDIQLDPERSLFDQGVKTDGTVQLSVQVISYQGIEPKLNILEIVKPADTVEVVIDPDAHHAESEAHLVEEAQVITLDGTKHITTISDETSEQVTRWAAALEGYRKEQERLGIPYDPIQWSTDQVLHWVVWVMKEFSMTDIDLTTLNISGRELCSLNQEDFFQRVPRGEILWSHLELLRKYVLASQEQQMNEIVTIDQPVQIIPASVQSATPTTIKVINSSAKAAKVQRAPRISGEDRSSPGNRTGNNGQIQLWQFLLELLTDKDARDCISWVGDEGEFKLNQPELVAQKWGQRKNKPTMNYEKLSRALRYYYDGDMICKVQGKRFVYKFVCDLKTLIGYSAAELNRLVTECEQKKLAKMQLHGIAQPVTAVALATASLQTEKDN
# Procedure, shortened: as §1
# ERG = molecular target: T4, ERG (Homo sapiens, UniProt P11308 1-479); conditions: protein: recombinant; tags: N-terminal GST; dsDNA, one strand shown
# T4 sequence: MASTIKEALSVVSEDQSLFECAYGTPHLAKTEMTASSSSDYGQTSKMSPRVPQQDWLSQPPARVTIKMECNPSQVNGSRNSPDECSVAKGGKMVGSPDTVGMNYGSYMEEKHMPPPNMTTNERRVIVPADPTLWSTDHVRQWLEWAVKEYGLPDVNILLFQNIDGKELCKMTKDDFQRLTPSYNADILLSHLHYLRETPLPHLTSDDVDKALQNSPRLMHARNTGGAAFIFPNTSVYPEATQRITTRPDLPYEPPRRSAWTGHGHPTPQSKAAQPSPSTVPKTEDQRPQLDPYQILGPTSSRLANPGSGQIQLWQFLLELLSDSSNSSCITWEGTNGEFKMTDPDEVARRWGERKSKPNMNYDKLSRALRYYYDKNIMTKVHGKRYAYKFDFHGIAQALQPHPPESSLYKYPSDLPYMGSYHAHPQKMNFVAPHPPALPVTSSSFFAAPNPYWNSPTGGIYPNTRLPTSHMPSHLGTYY
# Procedure, shortened: as §1
# ELF1 = ELF1 (Homo sapiens, UniProt P32519 1-619); conditions: protein: recombinant; tags: N-terminal GST; dsDNA, one strand shown
# Sequence of ELF1 (P32519 whole entry): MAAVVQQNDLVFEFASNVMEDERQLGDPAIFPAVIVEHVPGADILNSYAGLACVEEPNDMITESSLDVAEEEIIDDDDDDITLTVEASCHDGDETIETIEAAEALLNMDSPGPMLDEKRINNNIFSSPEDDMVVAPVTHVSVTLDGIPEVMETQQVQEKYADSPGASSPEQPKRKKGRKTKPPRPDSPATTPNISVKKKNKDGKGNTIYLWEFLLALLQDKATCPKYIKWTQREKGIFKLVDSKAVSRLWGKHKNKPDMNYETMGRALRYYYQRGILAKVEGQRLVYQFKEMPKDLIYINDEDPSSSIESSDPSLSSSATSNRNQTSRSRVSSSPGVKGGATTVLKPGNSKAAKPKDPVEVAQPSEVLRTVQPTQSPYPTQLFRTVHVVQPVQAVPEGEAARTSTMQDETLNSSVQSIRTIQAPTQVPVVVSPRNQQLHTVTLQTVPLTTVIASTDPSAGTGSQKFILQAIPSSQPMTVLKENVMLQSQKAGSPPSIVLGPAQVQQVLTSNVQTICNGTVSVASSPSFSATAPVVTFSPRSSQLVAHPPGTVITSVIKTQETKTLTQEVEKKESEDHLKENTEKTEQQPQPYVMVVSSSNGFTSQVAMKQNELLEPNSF
# Procedure, shortened: as §1
# EHF = molecular target: T5, EHF (Homo sapiens, UniProt Q9NZC4 1-300); conditions: protein: recombinant; tags: N-terminal GST; dsDNA, one strand shown
# T5 sequence: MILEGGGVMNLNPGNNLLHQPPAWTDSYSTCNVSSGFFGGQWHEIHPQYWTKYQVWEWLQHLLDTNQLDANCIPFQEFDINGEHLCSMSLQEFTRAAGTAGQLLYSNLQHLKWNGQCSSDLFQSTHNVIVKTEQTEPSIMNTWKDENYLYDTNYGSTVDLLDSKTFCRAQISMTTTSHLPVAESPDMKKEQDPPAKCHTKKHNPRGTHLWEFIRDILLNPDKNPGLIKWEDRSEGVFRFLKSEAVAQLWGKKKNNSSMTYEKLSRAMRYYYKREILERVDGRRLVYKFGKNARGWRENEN
# Procedure, shortened: as §1
# SPI1 = SPI1 (Homo sapiens, UniProt P17947 1-270); conditions: protein: recombinant; tags: N-terminal GST; dsDNA, one strand shown
# Procedure, shortened: as §1
# SPIB = SPIB (Homo sapiens, UniProt Q01892 1-262); conditions: protein: recombinant; tags: N-terminal GST; dsDNA, one strand shown
# Sequence of SPIB (Q01892 whole entry): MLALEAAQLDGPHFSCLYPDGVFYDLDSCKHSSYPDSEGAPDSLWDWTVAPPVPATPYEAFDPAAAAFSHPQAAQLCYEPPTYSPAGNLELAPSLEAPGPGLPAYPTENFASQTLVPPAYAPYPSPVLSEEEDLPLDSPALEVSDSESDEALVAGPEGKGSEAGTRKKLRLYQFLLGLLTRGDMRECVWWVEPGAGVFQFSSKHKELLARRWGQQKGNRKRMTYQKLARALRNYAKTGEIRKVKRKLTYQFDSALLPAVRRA
# Procedure, shortened: as §1
# ELK3 = molecular target: T6, ELK3 (Homo sapiens, UniProt P41970 1-407); conditions: protein: recombinant; tags: N-terminal GST; dsDNA, one strand shown
# T6 sequence: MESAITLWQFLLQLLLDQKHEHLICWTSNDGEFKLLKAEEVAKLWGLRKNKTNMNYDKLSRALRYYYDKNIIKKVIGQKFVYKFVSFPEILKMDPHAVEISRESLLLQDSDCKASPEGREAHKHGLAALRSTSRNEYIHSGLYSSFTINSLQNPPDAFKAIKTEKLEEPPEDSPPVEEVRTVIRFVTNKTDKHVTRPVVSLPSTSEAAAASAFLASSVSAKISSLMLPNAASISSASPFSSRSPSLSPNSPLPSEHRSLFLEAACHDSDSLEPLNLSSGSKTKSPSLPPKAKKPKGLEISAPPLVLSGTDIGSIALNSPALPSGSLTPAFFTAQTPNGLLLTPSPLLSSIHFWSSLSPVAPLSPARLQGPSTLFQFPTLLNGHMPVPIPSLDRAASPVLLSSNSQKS
# Procedure, shortened: as §1
# FEV = molecular target: T7, FEV (Homo sapiens, UniProt Q99581 1-238); conditions: protein: recombinant; tags: N-terminal GST; dsDNA, one strand shown
# T7 sequence: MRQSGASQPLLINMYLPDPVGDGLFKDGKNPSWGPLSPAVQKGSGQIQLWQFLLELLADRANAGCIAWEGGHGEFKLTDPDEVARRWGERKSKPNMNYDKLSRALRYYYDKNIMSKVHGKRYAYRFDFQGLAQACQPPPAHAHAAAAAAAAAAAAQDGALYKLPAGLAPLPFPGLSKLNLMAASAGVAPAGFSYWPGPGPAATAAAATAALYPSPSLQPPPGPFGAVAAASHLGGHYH
# Procedure, shortened: as §1
# ETV5 = ETV5 (Homo sapiens, UniProt P41161 1-510); conditions: protein: recombinant; tags: N-terminal GST; dsDNA, one strand shown
# Sequence of ETV5 (P41161 whole entry): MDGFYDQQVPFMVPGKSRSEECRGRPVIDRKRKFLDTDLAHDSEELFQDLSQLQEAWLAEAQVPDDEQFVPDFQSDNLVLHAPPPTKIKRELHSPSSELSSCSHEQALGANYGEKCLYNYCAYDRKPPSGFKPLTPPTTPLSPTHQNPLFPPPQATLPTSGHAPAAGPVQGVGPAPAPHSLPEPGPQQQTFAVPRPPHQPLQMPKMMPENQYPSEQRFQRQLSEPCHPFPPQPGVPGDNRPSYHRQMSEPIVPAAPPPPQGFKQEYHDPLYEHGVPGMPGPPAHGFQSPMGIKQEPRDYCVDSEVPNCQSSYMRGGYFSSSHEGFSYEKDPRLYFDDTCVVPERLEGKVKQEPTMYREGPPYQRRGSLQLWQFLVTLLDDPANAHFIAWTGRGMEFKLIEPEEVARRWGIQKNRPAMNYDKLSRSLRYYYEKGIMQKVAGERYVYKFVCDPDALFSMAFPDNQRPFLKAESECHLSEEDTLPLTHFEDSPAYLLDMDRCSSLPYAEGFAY
# Procedure, shortened: as §1
# HSF1 = HSF1 (Homo sapiens, UniProt Q00613 1-529); conditions: protein: recombinant; tags: N-terminal GST; chain copies: 3; dsDNA, one strand shown
# Sequence of HSF1 (Q00613 whole entry): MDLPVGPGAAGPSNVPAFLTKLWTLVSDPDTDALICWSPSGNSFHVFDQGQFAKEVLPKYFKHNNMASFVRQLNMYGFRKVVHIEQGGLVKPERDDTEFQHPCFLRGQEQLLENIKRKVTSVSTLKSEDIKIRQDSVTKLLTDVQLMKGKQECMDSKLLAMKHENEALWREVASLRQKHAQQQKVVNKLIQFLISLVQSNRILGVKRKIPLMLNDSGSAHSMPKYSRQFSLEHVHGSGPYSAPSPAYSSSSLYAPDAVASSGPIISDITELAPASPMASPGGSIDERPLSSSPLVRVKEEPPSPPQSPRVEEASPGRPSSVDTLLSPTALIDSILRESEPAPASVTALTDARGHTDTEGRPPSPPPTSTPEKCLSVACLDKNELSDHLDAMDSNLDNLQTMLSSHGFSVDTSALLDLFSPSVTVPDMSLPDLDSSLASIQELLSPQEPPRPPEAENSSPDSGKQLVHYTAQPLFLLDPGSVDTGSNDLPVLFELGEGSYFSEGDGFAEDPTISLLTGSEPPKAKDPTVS
# Procedure, shortened: as §1
# SPIC = molecular target: T8, SPIC (Homo sapiens, UniProt Q8N5J4 1-248); conditions: protein: recombinant; tags: N-terminal GST; dsDNA, one strand shown
# T8 sequence: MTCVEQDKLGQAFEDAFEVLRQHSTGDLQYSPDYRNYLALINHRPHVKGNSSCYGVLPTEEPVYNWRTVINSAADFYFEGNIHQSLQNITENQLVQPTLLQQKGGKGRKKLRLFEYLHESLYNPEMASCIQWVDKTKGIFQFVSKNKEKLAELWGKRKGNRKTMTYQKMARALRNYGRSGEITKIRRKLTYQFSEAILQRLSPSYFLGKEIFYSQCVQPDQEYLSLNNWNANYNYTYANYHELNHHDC
# Procedure, shortened: as §1
# ELF4 = ELF4 (Homo sapiens, UniProt Q99607 1-663); conditions: protein: recombinant; tags: N-terminal GST; dsDNA, one strand shown
# Sequence of ELF4 (Q99607 whole entry): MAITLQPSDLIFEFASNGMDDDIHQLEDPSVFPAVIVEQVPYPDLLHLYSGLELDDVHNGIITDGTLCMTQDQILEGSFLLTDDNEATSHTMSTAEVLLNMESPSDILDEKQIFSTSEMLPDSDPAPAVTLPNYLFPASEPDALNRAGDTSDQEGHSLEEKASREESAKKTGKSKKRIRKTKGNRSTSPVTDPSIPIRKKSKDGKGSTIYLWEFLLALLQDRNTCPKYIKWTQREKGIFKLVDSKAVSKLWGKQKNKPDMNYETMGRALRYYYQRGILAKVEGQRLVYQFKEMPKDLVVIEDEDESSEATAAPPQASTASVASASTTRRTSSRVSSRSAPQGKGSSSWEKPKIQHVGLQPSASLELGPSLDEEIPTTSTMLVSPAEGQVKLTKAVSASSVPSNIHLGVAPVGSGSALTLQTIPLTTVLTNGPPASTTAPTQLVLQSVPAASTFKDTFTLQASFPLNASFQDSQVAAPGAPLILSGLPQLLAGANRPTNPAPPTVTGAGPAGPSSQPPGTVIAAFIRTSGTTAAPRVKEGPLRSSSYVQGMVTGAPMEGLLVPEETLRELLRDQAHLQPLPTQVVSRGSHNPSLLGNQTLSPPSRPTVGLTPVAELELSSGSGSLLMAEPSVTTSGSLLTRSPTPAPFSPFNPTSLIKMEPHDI
# Procedure, shortened: as §1
# ELK4 = molecular target: T9, ELK4 (Homo sapiens, UniProt P28324-2 1-405); conditions: protein: recombinant; tags: N-terminal GST; dsDNA, one strand shown
# T9 sequence: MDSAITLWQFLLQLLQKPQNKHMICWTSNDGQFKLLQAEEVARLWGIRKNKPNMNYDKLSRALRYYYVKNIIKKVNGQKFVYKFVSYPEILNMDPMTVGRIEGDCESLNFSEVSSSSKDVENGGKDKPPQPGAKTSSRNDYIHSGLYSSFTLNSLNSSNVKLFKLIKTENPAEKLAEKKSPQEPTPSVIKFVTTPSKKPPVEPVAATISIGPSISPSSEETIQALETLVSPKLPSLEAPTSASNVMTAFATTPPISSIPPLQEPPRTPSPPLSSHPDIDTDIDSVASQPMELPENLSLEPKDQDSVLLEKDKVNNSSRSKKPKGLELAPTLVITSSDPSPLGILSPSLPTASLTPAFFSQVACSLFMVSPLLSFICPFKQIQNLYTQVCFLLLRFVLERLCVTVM
# Procedure, shortened: as §1
# ETV2 = molecular target: T10, ETV2 (Homo sapiens, UniProt O00321 1-342); conditions: protein: recombinant; tags: N-terminal GST; dsDNA, one strand shown
# T10 sequence: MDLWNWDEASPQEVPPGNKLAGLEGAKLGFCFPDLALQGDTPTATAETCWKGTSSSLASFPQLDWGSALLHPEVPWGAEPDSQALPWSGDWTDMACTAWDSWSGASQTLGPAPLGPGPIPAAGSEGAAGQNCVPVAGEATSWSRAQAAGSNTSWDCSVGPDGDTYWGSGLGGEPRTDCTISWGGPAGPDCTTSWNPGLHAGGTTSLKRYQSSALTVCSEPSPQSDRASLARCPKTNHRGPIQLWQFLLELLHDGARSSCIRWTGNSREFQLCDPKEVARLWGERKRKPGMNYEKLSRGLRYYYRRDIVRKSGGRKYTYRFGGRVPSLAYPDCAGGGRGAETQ
# Procedure, shortened: as §1
# ELF3 = molecular target: T11, ELF3 (Homo sapiens, UniProt P78545 1-371); conditions: protein: recombinant; tags: N-terminal GST; dsDNA, one strand shown
# T11 sequence: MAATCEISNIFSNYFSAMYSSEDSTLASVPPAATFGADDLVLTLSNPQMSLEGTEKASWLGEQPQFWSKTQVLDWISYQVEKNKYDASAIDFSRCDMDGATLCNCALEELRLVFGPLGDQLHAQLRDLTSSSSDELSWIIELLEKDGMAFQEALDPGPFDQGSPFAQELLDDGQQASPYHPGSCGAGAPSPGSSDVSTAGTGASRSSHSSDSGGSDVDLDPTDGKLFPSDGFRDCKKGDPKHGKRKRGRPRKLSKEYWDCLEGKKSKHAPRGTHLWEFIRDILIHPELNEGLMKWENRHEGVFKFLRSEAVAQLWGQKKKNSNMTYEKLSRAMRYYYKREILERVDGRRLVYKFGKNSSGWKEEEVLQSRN
# Procedure, shortened: as §1
# CRX = CRX (Homo sapiens, UniProt O43186 1-299); conditions: protein: recombinant; tags: N-terminal GST; dsDNA, one strand shown
# Sequence of CRX (O43186 whole entry): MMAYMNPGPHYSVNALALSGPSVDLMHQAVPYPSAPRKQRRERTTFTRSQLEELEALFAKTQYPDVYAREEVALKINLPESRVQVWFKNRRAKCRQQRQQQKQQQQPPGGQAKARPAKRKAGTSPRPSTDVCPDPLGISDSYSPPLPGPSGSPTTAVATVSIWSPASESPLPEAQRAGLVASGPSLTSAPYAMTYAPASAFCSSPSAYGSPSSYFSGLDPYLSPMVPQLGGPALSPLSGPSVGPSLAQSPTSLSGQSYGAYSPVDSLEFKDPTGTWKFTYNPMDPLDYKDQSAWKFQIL
# Procedure, shortened: as §1
# ETV1 = ETV1 (Homo sapiens, UniProt P50549 1-477); conditions: protein: recombinant; tags: N-terminal GST; dsDNA, one strand shown
# Sequence of ETV1 (P50549 whole entry): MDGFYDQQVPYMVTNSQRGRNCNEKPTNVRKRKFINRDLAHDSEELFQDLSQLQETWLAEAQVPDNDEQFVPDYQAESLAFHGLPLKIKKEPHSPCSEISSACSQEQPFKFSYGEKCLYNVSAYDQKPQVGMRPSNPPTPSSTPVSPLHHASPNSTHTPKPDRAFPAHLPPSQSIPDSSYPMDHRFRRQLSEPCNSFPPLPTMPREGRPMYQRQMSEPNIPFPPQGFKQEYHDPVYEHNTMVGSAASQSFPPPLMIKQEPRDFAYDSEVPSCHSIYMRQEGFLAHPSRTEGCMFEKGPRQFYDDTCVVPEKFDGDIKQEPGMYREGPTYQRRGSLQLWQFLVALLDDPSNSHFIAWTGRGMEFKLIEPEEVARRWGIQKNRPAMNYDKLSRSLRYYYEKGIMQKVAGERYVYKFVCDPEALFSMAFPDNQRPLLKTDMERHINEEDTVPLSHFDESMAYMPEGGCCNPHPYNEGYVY
# Procedure, shortened: as §1
sequence,measurement,setting,value
TTTGGT,binding signal,FLI1,"1.48 fold enrichment (6-mer frequency, TF over GST control)"
same,binding signal,ELK1,"1.29 fold enrichment (6-mer frequency, TF over GST control)"
same,binding signal,GABPA,"1.42 fold enrichment (6-mer frequency, TF over GST control)"
same,binding signal,ERG,"1.31 fold enrichment (6-mer frequency, TF over GST control)"
same,binding signal,ELF1,"1.32 fold enrichment (6-mer frequency, TF over GST control)"
same,binding signal,EHF,"1.36 fold enrichment (6-mer frequency, TF over GST control)"
same,binding signal,SPI1,"1.27 fold enrichment (6-mer frequency, TF over GST control)"
same,binding signal,SPIB,"1.3 fold enrichment (6-mer frequency, TF over GST control)"
same,binding signal,ELK3,"1.37 fold enrichment (6-mer frequency, TF over GST control)"
same,binding signal,FEV,"1.37 fold enrichment (6-mer frequency, TF over GST control)"
same,binding signal,ETV5,"1.29 fold enrichment (6-mer frequency, TF over GST control)"
same,binding signal,HSF1,"1.36 fold enrichment (6-mer frequency, TF over GST control)"
same,binding signal,SPIC,"1.37 fold enrichment (6-mer frequency, TF over GST control)"
same,binding signal,ELF4,"1.3 fold enrichment (6-mer frequency, TF over GST control)"
same,binding signal,ELK4,"1.44 fold enrichment (6-mer frequency, TF over GST control)"
same,binding signal,ETV2,"1.43 fold enrichment (6-mer frequency, TF over GST control)"
same,binding signal,ELF3,"1.17 fold enrichment (6-mer frequency, TF over GST control)"
same,binding signal,CRX,"1.51 fold enrichment (6-mer frequency, TF over GST control)"
same,binding signal,ETV1,"1.36 fold enrichment (6-mer frequency, TF over GST control)"
